Experimental findings from PubChem BioAssay AID488969 (Vanderbilt High Throughput Screening Facility, 2010) are described below.

Structures are written as SMILES. Over roughly 110,000 compounds, “z-score” has its median near -0.1; the highest 2% begin near 2. The sample as a whole holds a higher share of the highest values than the screen did. The source made the active and inactive calls.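 Rule for the calls: active = z-score in the third read window above 3 or below -3; inactive = the rest.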

Chain of Metabotropic glutamate receptor 8 (Rattus norvegicus) (P70579 whole entry, looked up): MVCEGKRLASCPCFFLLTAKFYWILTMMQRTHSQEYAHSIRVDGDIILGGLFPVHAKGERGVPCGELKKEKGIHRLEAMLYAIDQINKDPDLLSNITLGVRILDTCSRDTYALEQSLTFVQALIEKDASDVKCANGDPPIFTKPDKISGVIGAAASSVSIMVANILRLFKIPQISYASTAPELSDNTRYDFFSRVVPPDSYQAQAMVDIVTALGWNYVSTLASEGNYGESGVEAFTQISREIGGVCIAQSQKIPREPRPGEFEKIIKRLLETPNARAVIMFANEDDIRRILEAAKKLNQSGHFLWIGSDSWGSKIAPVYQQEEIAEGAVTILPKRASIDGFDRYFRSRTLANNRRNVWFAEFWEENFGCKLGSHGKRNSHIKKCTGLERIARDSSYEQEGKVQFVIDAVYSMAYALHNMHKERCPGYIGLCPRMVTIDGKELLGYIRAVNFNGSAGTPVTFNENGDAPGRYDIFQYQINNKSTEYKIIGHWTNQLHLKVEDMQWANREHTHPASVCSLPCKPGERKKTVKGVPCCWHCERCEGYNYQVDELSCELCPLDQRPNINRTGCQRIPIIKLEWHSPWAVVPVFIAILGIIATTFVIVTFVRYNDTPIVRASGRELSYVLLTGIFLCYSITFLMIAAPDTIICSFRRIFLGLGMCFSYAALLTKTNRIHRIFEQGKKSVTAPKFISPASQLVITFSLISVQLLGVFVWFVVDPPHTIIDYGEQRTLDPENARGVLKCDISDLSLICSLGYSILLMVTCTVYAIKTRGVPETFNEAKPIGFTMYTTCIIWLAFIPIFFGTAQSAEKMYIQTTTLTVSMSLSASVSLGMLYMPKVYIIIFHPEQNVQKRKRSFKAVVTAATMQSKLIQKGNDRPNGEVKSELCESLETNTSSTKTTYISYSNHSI

The test has as its target Metabotropic glutamate receptor 8 (Rattus norvegicus) (UniProt P70579). Description: mGluR8 Gi/Go-coupled signaling modulation – cell-based, rat, thallium flux, HTS, primary screen (AID 488969). The note with it: HEK293 rat mGluR8, GIRK (G protein-gated inwardly rectifying potassium channel) thallium flux, FluoZin2; at 10 µM; stronger effect = higher value; submaximal glutamate (EC20) added with thallium.
`Nc1ncn(C23CC4CC(CC(C4)C2)C3)n1`: the z-score was -0.106. With `CCOC(=O)c1ccc(NC(=S)NC(=O)COc2ccccc2)cc1` the figure was 3.05 (active). The value for `CC(C)OCC(O)CCc1n[nH]c(=S)n1-c1ccccc1` (centres undefined) was -0.224; that for `Cc1ccn2c(NC3CCCCC3)c(C(C)C)nc2c1` was 2.52.

Turning to `Cc1ccc(S(=O)(=O)Nc2cc(C(=O)NCCN3CCCC3)ccc2N2CCCCC2)cc1`, the z-score was 1.81. With `Cc1ccc(CSc2ncnc3c2cnn3-c2ccccc2)cc1` the figure was 0.333; with `C=CCn1c(SCC(=O)Nc2sccc2C(N)=O)nc2ccc(Cl)cc2c1=O`, 5.23 (active); with `CCc1nn(-c2cc(Cl)ccc2OC)c2c1C(=O)CCC2`, -0.275.

In turn, `CCOC(CNC(=O)CCc1c(C)nc2nc(C)nn2c1C)OCC` yielded a z-score of -0.308. The value for `CCOCCCn1c(SCC(=O)NC(C)C)nc2ccccc2c1=O` was 0.328.

Compound `Cn1c(SCC(=O)Nc2ccc(N3CCOCC3)c(Cl)c2)nnc1-c1ccccc1` gave a z-score of -0.0676. In turn, `COc1ccccc1NC(=O)CS(=O)(=O)c1cccc2nsnc12` gave a z-score of 1.99. Regarding `Cc1ccccc1NC(=O)CSc1nc(COc2ccccc2)nc2ccccc12`, the z-score is 0.264. On to `COc1cc(C(=O)OCC(=O)c2c[nH]c3ccccc23)ccc1OCC(=O)N1CCOCC1`, for which the z-score was 0.0746.

Turning to `Fc1ccc(CSc2nc3ccccc3[nH]2)c2ccccc12`, the z-score was 10.7 (active).

For `CCN(CC)CC(=O)Nc1ccc2c(c1)N(C(=O)CN(CC)CC)c1ccccc1CC2`, the z-score was -0.342. The compound `COC(=O)CSc1nc2nc(C)cc(C)n2n1` returned a z-score of -0.251. Take `Cn1c(-c2ccc(-c3ccccc3)cc2)c[nH]c1=S`: the z-score is 4.21 (active). With `CC(=O)Nc1ccc(SCC(=O)c2cc(C)n(CC(F)(F)F)c2C)cc1` the figure was 0.0826; with `CN(C(=O)c1ccc2c(c1)C(=O)N(CCC1=CCCCC1)C2=O)C1CCCCC1`, 0.422; with `COC(=O)C1=C(C)N(C)C(=O)/C1=C\c1ccco1`, -0.144. With `Cc1ccc(-n2c(SCC(N)=O)nnc2-c2ccccn2)cc1` the figure was 2.09. Turning to `CNC(=S)NNC(=O)COc1ccccc1C`, the z-score was -0.0807. The value for `Cc1ccc(NC(=O)CCNC(=O)c2ccccc2Cl)cc1S(=O)(=O)N(C)C` was -0.00648; that for `COc1ccccc1/C=C/C=N\N1CCN(Cc2ccccc2Cl)CC1` was 5.52 (active); that for `COc1nc(C#N)c(N2CCOCC2)o1` was -0.118. As for `CCN1CCN(CCn2c(=S)[nH]c3ccccc3c2=O)CC1`, the z-score amounted to 0.66. For `COc1ccc(C)cc1NC(=O)Nc1ccc(Br)cn1`, the z-score was 0.233. As for `Cc1cccc(OCC(=O)Nc2nc3ccc([N+](=O)[O-])cc3s2)c1C`, the z-score stood at -0.12. Consider `CCOC(=O)c1cnc(-c2ccccc2)nc1Oc1ccccc1`, for which the z-score was -0.19. On to `Fc1ccccc1N1CCN(C(c2cccs2)c2nnnn2CCc2ccccc2)CC1` (centres undefined), for which the z-score stood at 0.131. With `CC12CN(C(=O)c3ccccc3)C3(C#N)CC1CCC23C` (centres undefined) the figure was 0.729; with `Cc1ccc2c(c1)c1c(n2CC(O)CNC(C)(C)C)CCCC1` (centres undefined), 2.4. With `Cc1cc(C)c(NC(=O)C2CCCN2C(=O)NC2CCCCC2)c(C)c1` (centres undefined) the figure was 1.35; with `Clc1cccc(Cl)c1CSc1nnc2ccccn12`, 0.157; with `CC1CC(Nc2cccc(O)c2)=CC(=O)O1` (centres undefined), -0.0768. As to `O=C(Nc1ccc(F)cc1)N1CCN(c2ccc3nnc(-c4ccc(F)cc4)n3n2)CC1`, the z-score was -1.17. As to `O=C(NNc1nc2ccccc2s1)c1ccc(F)cc1`, the z-score came out at 0.186. As to `CCSc1nnc(NC(=O)c2cccc3ccccc23)s1`, the z-score was found to be -0.316. `COc1ccc2cc(C(=O)Nc3ccc(F)cc3)sc(=O)c2c1OC` showed a z-score of 0.534. With `CCC(C)n1ncn(-c2ccc(N3CCN(c4ccc(OC)cc4)CC3)cc2)c1=O` (centres undefined) the figure was -0.724. The value for `CN1C(=O)c2ccccc2C(C(=O)NCC2CCCO2)C1c1c[nH]c2ccccc12` (centres undefined) was -1.14.

Regarding `Cc1cccc(N2CCN(C(=O)Cn3nc(Cc4ccncc4)c4ccccc4c3=O)CC2)c1C`, the z-score is -0.488. With `Cc1[nH]c(=O)[nH]c(=O)c1/C=C/C(=O)OCC(C)C` the figure was 0.104; with `O=C(N/N=C/C=C/c1ccc2c(c1)OCO2)c1ccc([N+](=O)[O-])cc1`, 0.0517. Regarding `CCc1ccc(OCC(=O)NNC(=O)CSc2ncnc3sc(C)c(C)c23)cc1`, the z-score is 0.487. For the compound `Cc1cccc(C(=O)NC(=S)NNC(=O)c2ccccc2Cl)c1`, the z-score is 5.34 (active). With `CN1CCN(C(=O)c2ccc3c(=O)n(Cc4ccco4)c(=S)[nH]c3c2)CC1` the figure was 0.757; with `COc1ccc(-n2nnc3c(SCC(=O)Nc4ccc5c(c4)OCCO5)ncnc32)cc1`, 0.658; with `O=C(NNC1=NCCCCC1)c1ccccc1`, -0.78. The value for `O=C(NNC(=S)NC(=O)c1ccccc1[N+](=O)[O-])c1ccccc1Cl` was -0.333; that for `Cc1onc(-c2ccccc2Cl)c1C(=O)NC(=S)NCCc1ccccc1` was 2.63; that for `O=[N+]([O-])c1ccc(/C=N/NC(=S)Nc2ccccc2C(F)(F)F)o1` was 1.06. The value for `COc1ccccc1NC(=S)N(CCc1c(C)[nH]c2ccccc12)Cc1cccs1` was 0.381. `CCCCNC(=O)C1CCCNC1=O` (centres undefined) had a z-score of 0.0768.

In the case of `CN(C)c1ccc(/C=C/C(=O)c2ccccc2)cc1[N+](=O)[O-]`, the z-score is -0.207. The value for `COc1cc(C(=S)N2CCCC2)cc(Cl)c1O` was 2.62. Take `CCc1ccc(OCC(=O)NC(=S)Nc2ccc(F)cc2)c(Br)c1`: the z-score was 0.182. The value for `CN(C1CCCCC1)S(=O)(=O)c1ccc2c(c1)c(=O)c(C(=O)N1CCc3ccccc3C1)cn2C` was -1.33. With `Cc1ccc(S(=O)(=O)NCC(C)NS(C)(=O)=O)cc1` (centres undefined) the figure was -0.186; with `O=C(O)CCC(=O)NC1CCCCCCC1`, 3.34 (active); with `COc1ccc(/C=N/c2oc(-c3ccccc3)cc2C#N)cc1`, -0.0521. Consider `CCCCC(=O)Nc1ncc2c(n1)CC(C)(C)CC2=O`, for which the z-score is 6.64 (active). Turning to `COc1ccc(Cl)cc1NC(=O)CS(=O)(=O)c1cccc2nsnc12`, the z-score was 0.107. With `COc1ccc(NC(=O)Cc2coc3cc(C)c(C(C)C)cc23)cc1S(=O)(=O)N1CCOCC1` the figure was -0.503; with `CCOC(=O)Cc1csc(NC(=O)c2ccc(Cl)nc2)n1`, 0.0254; with `Cc1cc(C)c(NC(=O)C2CCCCN2C)c(C)c1` (centres undefined), -0.0533.

For `CN(C)CCNC(=O)Nc1ccc(Cl)c(Cl)c1`, the z-score worked out at 0.092. In turn, `CCCCC(=O)Nc1ccc(C(=O)Nc2nnc(COC)s2)cc1` registered a z-score of -0.311. Consider `O=c1c2cc(Cl)ccc2[nH]c(=S)n1Cc1ccco1`, for which the z-score is 16.1 (active).

Regarding `COc1ccc(N=C2SC(C(N)=O)CC(=O)N2CCc2ccc(OC)c(OC)c2)cc1` (centres undefined), the z-score came out at -0.154. `CC(Sc1ccccn1)C(=O)Nc1ccccc1` (centres undefined) registered a z-score of -0.408. `CCOC(=O)c1ccc(NC(=O)c2cc(OC)c(OC)c(OC)c2Br)cc1` displayed a z-score of 0.551. With `O=CN1CC(=O)N(c2ccccc2)c2c([nH]c3ccccc23)C1` the figure was 0.383. Take `O=C(C1CCN(S(=O)(=O)c2cccnc2)CC1)N1CCN(C2CCCC2)CC1`: the z-score is -0.318. The value for `CCCn1nnnc1NCc1ccc(N2CCCC2)cc1` was -0.208. With `Nc1nc(CSC(=S)N2CCOCC2)nc(Nc2ccc(F)cc2)n1` the figure was -0.0752; with `CCOc1ccc2nc(/N=C/c3c(C)[nH]n(-c4ccc(C)cc4)c3=O)sc2c1`, 10.6 (active); with `COn1c2c(c3c4no[n+]([O-])c4ccc31)CCCC2`, -0.414. `C=CCNC(=S)NC1CC(C)(C)NC(C)(C)C1` came in with a z-score of 0.609. `CCOc1ccc(-n2c(=S)sc3c(=O)[nH]c(SCC(=O)NC(C)CC)nc32)cc1` (centres undefined): the z-score was -0.859. Regarding `O=C(Cn1nc(Cc2ccncc2)c2ccccc2c1=O)N1CCN(C(=O)c2ccco2)CC1`, the z-score is 3.76 (active).

Take `CCCCN(CCCC)S(=O)(=O)c1ccc(NC(=O)c2ccc([N+](=O)[O-])cc2Cl)cc1`: the z-score is 3.01 (active). `O=C(NC(=S)Nc1ccccc1N1CCCC1)c1ccccc1[N+](=O)[O-]`: the z-score is 7.29 (active). With `COC(=O)c1cc2ccsc2n1Cc1cc(=O)n2ccccc2n1` the figure was -0.127; with `Clc1ccccc1-c1ccc(/C=N/n2cnnc2)o1`, 0.334; with `COC(=O)c1sc(Nc2ccccc2)nc1C`, -0.75. With `CCOc1ccc2nc(N3C(=O)/C(=C/c4ccc(Cl)cc4)NC3=S)sc2c1` the figure was 1.05; with `COc1ccccc1N1CCN(Cc2ccc(O)c3ncccc23)CC1`, -0.0396. Turning to `CCn1c(-c2csc(-c3ccccc3)n2)n[nH]c1=S`, the z-score is 0.398. Turning to `Cc1[nH]n(-c2ccccc2)c(=O)c1N=Nc1nccs1`, the z-score was 14.8 (active).

For `COc1ccc(C(CCNCc2ccccc2)c2ccc(F)cc2)cc1` (centres undefined), the z-score came out at 1.8. `COCCCNC(=O)c1ccc(N2CCCC2)c(NS(=O)(=O)c2ccc(C)cc2)c1` showed a z-score of 0.547. With `Cc1cccc(OCC(O)Cn2c(=N)n(CCN3CCCCC3)c3ccccc32)c1` (centres undefined) the figure was 5.06 (active). Consider `COc1ccc(-c2csc(-c3cc4ccccc4oc3=N)n2)cc1`, for which the z-score stood at -0.00953. With `NC(=O)C1CNc2ccccc2O1` (centres undefined) the figure was 2.79.

In turn, `Cc1cc(C(=O)OCC(=O)Nc2ccc(F)c(F)c2)c(C)o1` gave a z-score of 0.0113.

On to `O=C(NC1(C(F)(F)F)NC(=O)N(Cc2cccnc2)C1=O)c1ccccc1` (centres undefined), for which the z-score is 1.13.

On to `Cc1ccc(OCC(=O)N2N=C(c3cccnc3)CC2(O)C(F)(F)F)cc1C` (centres undefined), for which the z-score is -0.105. With `COc1ccccc1NC(=S)NC(NC(=O)c1ccco1)C(Cl)(Cl)Cl` (centres undefined) the figure was -0.246; with `CC1(Br)C2CCCC1C2S(=O)(=O)c1ccccc1` (centres undefined), -0.376; with `O=C(NC1CCCCC1)C(c1ccccc1)N(Cc1ccc2c(c1)OCO2)C(=O)c1cnsn1` (centres undefined), 2.16.

For `Cc1ccc(C(=O)Nc2ccc(S(=O)(=O)NCc3ccco3)cc2)cc1`, the z-score is 0.0377. For `CCCCNC(=O)c1ccccc1C(=O)NCCCC`, the z-score is 0.0704.

`Cc1ccccc1C(=O)NNC(=O)c1ccc(F)cc1` had a z-score of 0.0481. In turn, `COC(=O)c1sccc1NC(=O)COc1ccccc1Cl` came in with a z-score of -0.212. For `O=C(OCC#CCSc1nnc(-c2ccncc2)o1)c1cccs1`, the z-score is -0.0957. In turn, `O=C(Nc1ccccc1Oc1ccccc1)c1ccccc1F` displayed a z-score of -0.161. The value for `CC(C)OC(=O)c1cc2c(ccn2C)n1CC(=O)N(Cc1ccccc1)c1ccccc1` was -0.243.
